Assay results as given in PubChem BioAssay AID1159580 (chemical genetic matrix, 2015).
The whole screen tested about 5,500 compounds, of which about 2,000 (36%) were called active. About 18% were inconclusive and are not listed. No stated cut-off is given here; in the data, active means normalized growth mostly below about 0.91 (no sharp cut-off); inconclusive means no clear call, values can overlap the other calls; inactive means mostly above about 0.92. This is one part of the list.

Assay: chemical genetic growth profiling, strain panel (AID 1159580);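 further: tested at 20 µM; growth read once vehicle control cultures reached saturation at 30 °C; 1 = growth at the plate median or of vehicle wells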
Details: S. cerevisiae deletion strains, growth OD

Measured: normalized growth

C=C1C2CC[C@@]3(C)[C@H](c4ccoc4)OC(=O)C[C@]13O[C@H]1CC(=O)C(C)(C)[C@H](C(OC(C)=O)C(=O)OC)[C@@]21C (stereo not given in full)
inactive: locus YAL021C, strain ccr4, stronger effect = lower value 1 | locus YAL026C, strain drs2, stronger effect = lower value 1.03 | locus YAL030W, strain snc1, stronger effect = lower value 1 | locus YBL061C, strain skt5, stronger effect = lower value 1.02 | locus YBR009C, strain hhf1, stronger effect = lower value 1.02 | locus YBR021W, strain FUR4, stronger effect = lower value 0.999 | locus YBR023C, strain chs3, stronger effect = lower value 0.998 | locus YBR171W, strain sec66, stronger effect = lower value 1.02 | locus YBR229C, strain ROT2, stronger effect = lower value 0.994 | locus YBR231C, strain swc5, stronger effect = lower value 1.04 | locus YBR279W, strain paf1, stronger effect = lower value 1.01 | locus YCL011C, strain gbp2, stronger effect = lower value 0.993 | locus YCL016C, strain dcc1, stronger effect = lower value 0.983 | locus YCL029C, strain bik1, stronger effect = lower value 1 | locus YCL069W, strain vba3, stronger effect = lower value 1 | locus YCR088W, strain abp1, stronger effect = lower value 1.01 | locus YDL005C, strain med2, stronger effect = lower value 1.01 | locus YDL035C, strain GPR1, stronger effect = lower value 0.978 | locus YDL040C, strain nat1, stronger effect = lower value 1 | locus YDL074C, strain BRE1, stronger effect = lower value 1.01 | locus YDL101C, strain DUN1, stronger effect = lower value 1.01 | locus YDL185W, strain tfp1, stronger effect = lower value 1.01 | locus YDL192W, strain arf1, stronger effect = lower value 0.998 | locus YDR001C, strain nth1, stronger effect = lower value 1.02 | locus YDR069C, strain doa4, stronger effect = lower value 1.03 | locus YDR101C, strain arx1, stronger effect = lower value 0.978 | locus YDR137W, strain rgp1, stronger effect = lower value 0.872 | locus YDR150W, strain NUM1, stronger effect = lower value 0.985 | locus YDR159W, strain sac3, stronger effect = lower value 1.05 | locus YDR162C, strain NBP2, stronger effect = lower value 0.985 | locus YDR195W, strain ref2 1.02 | locus YDR297W, strain sur2, stronger effect = lower value 1.02 | locus YDR318W, strain mcm21, stronger effect = lower value 1.01 | locus YDR334W, strain swr1, stronger effect = lower value 1.01 | locus YDR335W, strain msn5, stronger effect = lower value 1.01 | locus YDR388W, stronger effect = lower value 1.01 | locus YDR392W, strain spt3, stronger effect = lower value 0.922 | locus YDR502C, strain sam2, stronger effect = lower value 1.02 | locus YEL003W, strain gim4, stronger effect = lower value 1.03 | locus YEL037C, strain rad23, stronger effect = lower value 1.01 | locus YEL061C, strain CIN8 (second series), stronger effect = lower value 1.01 | locus YEL061C, strain CIN8, stronger effect = lower value 0.99 | locus YER015W, strain faa2, stronger effect = lower value 1 | locus YER016W, strain bim1, stronger effect = lower value 1.01 | locus YER110C, stronger effect = lower value 1.01 | locus YER111C, strain swi4, stronger effect = lower value 1.02 | locus YER155C, strain BEM2 (second series), stronger effect = lower value 1.06 | locus YER155C, strain BEM2, stronger effect = lower value 1.02 | locus YER167W, strain BCK2, stronger effect = lower value 1 | locus YFR010W, strain ubp6, stronger effect = lower value 1.04 | locus YGL078C, strain dbp3, stronger effect = lower value 1.01 | locus YGL086W, strain mad1, stronger effect = lower value 0.987 | locus YGL167C, strain pmr1, stronger effect = lower value 1.01 | locus YGL173C, strain kem1, stronger effect = lower value 1.03 | locus YGL227W, strain vid30, stronger effect = lower value 1.01 | locus YGL240W, strain doc1, stronger effect = lower value 1.03 | locus YGL248W, strain PDE1, stronger effect = lower value 1.01 | locus YGL253W, strain hxk2, stronger effect = lower value 0.99 | locus YGR135W, strain pre9, stronger effect = lower value 1.05 | locus YGR252W, strain gcn5, stronger effect = lower value 1.02 | locus YHR013C, strain ard1, stronger effect = lower value 0.983 | locus YHR027C, strain rpn1, stronger effect = lower value 1.02 | locus YHR079C, strain IRE1 (second series), stronger effect = lower value 0.997 | locus YHR094C, strain hxt1, stronger effect = lower value 1.01 | locus YHR129C, strain ARP1, stronger effect = lower value 1.01 | locus YHR142W, strain chs7, stronger effect = lower value 0.977 | locus YHR200W, strain rpn10, stronger effect = lower value 1.01 | locus YIL066C, strain RNR3, stronger effect = lower value 0.976 | locus YIL073C, strain SPO22, stronger effect = lower value 1.01 | locus YIL125W, strain kgd1, stronger effect = lower value 0.994 | locus YIR030C, strain dcg1, stronger effect = lower value 0.997 | locus YJL092W, strain hpr5, stronger effect = lower value 1.02 | locus YJL095W, strain BCK1 (second series), stronger effect = lower value 1.02 | locus YJL095W, strain BCK1, stronger effect = lower value 1.04 | locus YJL115W, strain asf1, stronger effect = lower value 1.01 | locus YJL129C, strain trk1, stronger effect = lower value 1 | locus YJL134W, strain LCB3, stronger effect = lower value 0.998 | locus YJL154C, strain vps35, stronger effect = lower value 1.01 | locus YJL164C, strain tpk1, stronger effect = lower value 0.995 | locus YJL166W, strain qcr8, stronger effect = lower value 1.03 | locus YJL168C, strain set2, stronger effect = lower value 1 | locus YJL187C, strain SWE1 (second series), stronger effect = lower value 1.03 | locus YJL187C, strain SWE1, stronger effect = lower value 1 | locus YKL009W, strain mrt4, stronger effect = lower value 0.983 | locus YKL068W, stronger effect = lower value 1 | locus YKL085W, strain MDH1 (second series), stronger effect = lower value 0.981 | locus YKL085W, strain MDH1, stronger effect = lower value 0.981 | locus YKL160W, strain elf1, stronger effect = lower value 0.976 | locus YKR001C, strain vps1, stronger effect = lower value 0.995 | locus YKR026C, strain gcn3, stronger effect = lower value 1.01 | locus YKR091W, strain srl3, stronger effect = lower value 1 | locus YLL001W, strain dnm1, stronger effect = lower value 0.992 | locus YLL026W, stronger effect = lower value 1 | locus YLL041C, strain sdh2, stronger effect = lower value 1.01 | locus YLR027C, strain aat2, stronger effect = lower value 1.02 | locus YLR039C, strain RIC1, stronger effect = lower value 0.917 | locus YLR058C, strain SHM2, stronger effect = lower value 1.01 | locus YLR102C, strain apc9, stronger effect = lower value 1 | locus YLR221C, strain rsa3, stronger effect = lower value 1.04 | locus YLR258W, strain gsy2, stronger effect = lower value 1.02 | locus YLR262C, strain YPT6 (second series), stronger effect = lower value 0.892 | locus YLR268W, strain sec22, stronger effect = lower value 0.987 | locus YLR320W, strain mms22, stronger effect = lower value 1.03 | locus YLR342W, strain FKS1 (second series), stronger effect = lower value 0.978 | locus YLR342W, strain FKS1, stronger effect = lower value 1 | locus YLR357W, strain rsc2, stronger effect = lower value 1.02 | locus YLR370C, strain arc18, stronger effect = lower value 0.998 | locus YLR371W, strain rom2, stronger effect = lower value 1 | locus YLR384C, strain iki3, stronger effect = lower value 1.03 | locus YLR418C, strain cdc73, stronger effect = lower value 1.01 | locus YML016C, strain PPZ1, stronger effect = lower value 1 | locus YML032C, strain rad52, stronger effect = lower value 1.01 | locus YML120C, strain ndi1, stronger effect = lower value 1.01 | locus YML124C, strain tub3, stronger effect = lower value 1 | locus YMR058W, strain fet3, stronger effect = lower value 1.03 | locus YMR078C, strain ctf18, stronger effect = lower value 1.01 | locus YMR125W, strain sto1, stronger effect = lower value 0.996 | locus YMR129W, stronger effect = lower value 1.01 | locus YMR205C, strain PFK2, stronger effect = lower value 0.992 | locus YMR223W, strain ubp8, stronger effect = lower value 1.01 | locus YMR231W, strain pep5, stronger effect = lower value 1.01 | locus YMR307W, strain GAS1, stronger effect = lower value 0.996 | locus YNL067W, strain RPL9B, stronger effect = lower value 1.03 | locus YNL071W, strain lat1, stronger effect = lower value 0.993 | locus YNL209W, strain ssb2, stronger effect = lower value 0.993 | locus YNL233W, strain BNI4, stronger effect = lower value 1.01 | locus YNL248C, strain rpa49, stronger effect = lower value 1.04 | locus YNL250W, strain rad50, stronger effect = lower value 1.03 | locus YNL271C, strain bni1, stronger effect = lower value 1 | locus YNL298W, strain CLA4, stronger effect = lower value 1.01 | locus YNL307C, strain MCK1, stronger effect = lower value 1.01 | locus YNL322C, strain KRE1 (second series), stronger effect = lower value 1.02 | locus YNR049C, strain mso1, stronger effect = lower value 1.01 | locus YNR052C, strain pop2, stronger effect = lower value 1.02 | locus YOL006C, strain TOP1, stronger effect = lower value 0.972 | locus YOL012C, strain htz1 0.586 | locus YOL147C, strain pex11, stronger effect = lower value 1 | locus YOR001W, strain rrp6, stronger effect = lower value 1.04 | locus YOR061W, strain CKA2, stronger effect = lower value 0.997 | locus YOR069W, strain VPS5, stronger effect = lower value 1 | locus YOR070C, strain gyp1, stronger effect = lower value 1.03 | locus YOR080W, strain dia2, stronger effect = lower value 1.01 | locus YOR083W, strain WHI5, stronger effect = lower value 0.978 | locus YOR106W, strain vam3, stronger effect = lower value 0.958 | locus YOR136W, strain idh2, stronger effect = lower value 0.997 | locus YOR144C, strain elg1, stronger effect = lower value 1 | locus YOR184W, strain ser1, stronger effect = lower value 0.972 | locus YOR265W, strain rbl2, stronger effect = lower value 0.996 | locus YOR270C, strain vph1, stronger effect = lower value 0.904 | locus YOR290C, strain snf2, stronger effect = lower value 0.95 | locus YOR316C, strain cot1, stronger effect = lower value 1 | locus YPL051W, strain arl3, stronger effect = lower value 1.01 | locus YPL078C, strain atp4, stronger effect = lower value 0.958 | locus YPL106C, strain sse1, stronger effect = lower value 1.04 | locus YPL240C, strain hsp82, stronger effect = lower value 1.01 | locus YPR119W, strain clb2, stronger effect = lower value 1.01 | locus YPR141C, strain kar3, stronger effect = lower value 1 | locus YPR163C, strain tif3, stronger effect = lower value 1.01 | locus YPR167C, strain met16, stronger effect = lower value 0.999 | strain wtn01, stronger effect = lower value 0.993
